A short description of experiment [1]: A CellTox Green Cytotoxicity Assay to monitor cytotoxicity in HepG2 cells - 0 hour (AID 1224882). Also: nearly all actives have a fitted effect of over 35% in size. Put shortly:
(§1)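 HepG2, 600 cells/well premixed w/ CellTox Green; 5 h settle, 37 C/5% CO2; pintool cpd add (DMSO); 37 C, 40 h; fluorescence read at 0, 8, 16, 24, 32, 40 h.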

Experiment [2] is described as follows: A CellTox Green Cytotoxicity Assay to monitor cytotoxicity in HepG2 cells - 32 hour (AID 1224883). Also: nearly all actives have a fitted effect of over 50% in size. Also: potency is read from the fitted curve at half-maximal effect. Summed up:
as §1

Experiment [3] can be described thus: A CellTox Green Cytotoxicity Assay to monitor cytotoxicity in HEK293 cells - 8 hour (AID 1224884). Also: nearly all actives have a fitted effect of over 35% in size. Also: potency is read from the fitted curve at half-maximal effect. Summed up:
(§2)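 Read-out: fluorescence of a cell-impermeant cyanine dye staining DNA of dead cells, proportional to cytotoxicity. HEK293, 600 cells/well with reagent, compound (23 nL DMSO) added after 5 h; reads at 0, 8, 16, 24, 32, 40 h.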

The nature of experiment [4]: qHTS RealTime-Glo MT Cell Viability Assay in HepG2 cells - 16 hour (AID 1224885). Also: nearly all actives have a fitted effect of over 50% in size. Also: potency is read from the fitted curve at half-maximal effect. Put shortly:
(§3)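 Cells + NanoLuc/prosubstrate dispensed (600 cells/well) → 5 h at 37 C/5% CO2 → compounds in DMSO transferred → 40 h incubation at 37 C, luminescence read at 0, 8, 16, 24, 32, 40 h.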
For orientation: In qHTS, concentration-response curves come from the screen itself.

The nature of experiment [5]: qHTS RealTime-Glo MT Cell Viability Assay in HEK293 cells - 24 hour (AID 1224886). Also: nearly all actives have a fitted effect of over 50% in size. Also: potency is read from the fitted curve at half-maximal effect. Put shortly: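 Tox21 10K qHTS, HEK293, 600 cells/well, RealTime-Glo reagent co-dispensed with cells; 5 h preincubation, compound by pintool, 37 C, luminescence at 0–40 h.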
Experiment [6] is described as follows: qHTS RealTime-Glo MT Cell Viability Assay in HEK293 cells - 8 hour (AID 1224887). Also: nearly all actives have a fitted effect of over 50% in size. Also: potency is read from the fitted curve at half-maximal effect. Put shortly: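 Luminescence readout at each listed time point; HEK293, 600 cells/well, RealTime-Glo MT reagent added with cells; compounds pinned (23 nL in DMSO) after 5 h at 37 C; continuous culture at 37 C.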
Experiment [7] is described as follows: A CellTox Green Cytotoxicity Assay to monitor cytotoxicity in HEK293 cells - 16 hour (AID 1224888). Also: nearly all actives have a fitted effect of over 35% in size. Also: potency is read from the fitted curve at half-maximal effect. Summed up:
as §2

Experiment [8] is described as follows: qHTS RealTime-Glo MT Cell Viability Assay in HepG2 cells - 0 hour (AID 1224889). Also: nearly all actives have a fitted effect of over 50% in size. Summed up: as §3
Experiment [9] in a line: A CellTox Green Cytotoxicity Assay to monitor cytotoxicity in HepG2 cells - 8 hour (AID 1224890). Also: nearly all actives have a fitted effect of over 45% in size. Also: potency is read from the fitted curve at half-maximal effect. Summed up:
as §1

The structures appear in SMILES notation. Several values for one entry are separate records, joined by “and”; a condition that tells them apart may be missing. Equal values may be shown once. Inconclusive results are not listed. A structure can be active in one record and inactive in another. Activity calls are given as the source filed them. Calls follow the shape of the dose curve; as a rule, active = well fitted curve in the direction sought with a large enough effect in the repeat runs; inconclusive = weak or mixed curves; inactive = no such curve, though single readings can be large; an effect the other way counts as inactive or inconclusive.

The source of these data is PubChem BioAssay (Tox21).

Take `COP(=S)(OC)Oc1ccc(S(=O)(=O)N(C)C)cc1`: the Potency result in experiment [1], in [2], in experiment [3], in experiment [4], in [5] and in [6] was “inactive” in each case. The Potency result in experiment [7], in [8] and in experiment [9] was “inactive” each time.
As to `O=NN(c1ccccc1)c1ccccc1`, the Potency result in [1], in experiment [2], in experiment [3], in experiment [4], in [5] and in experiment [6] was “inactive” throughout. Besides, the Potency entry in [7], in [8] and in [9] was “inactive” in each case.
As for `C[N+](C)(C)CC(=O)O`, the Potency result in experiment [1], in experiment [2], in experiment [3], in experiment [5], in [6] and in experiment [7] was “inactive” each time. Also, the Potency result in [8] and in [9] was “inactive” each time.
Take `CCC[CH2][Sn]([Cl])([CH2]CCC)[CH2]CCC`: the Potency entry in [1] and in [8] was “inactive” throughout. Further, the Potency in experiment [2] was 1.74 µM (active) and 1.23 µM (active); in [3] it was 6.18 µM (active) and 7.76 µM (active); in [5], 347 nM (active) and 549 nM (active); in experiment [6], 618 nM (active) and 1.23 µM (active); in experiment [7] it was 3.1 µM (active) and 5.49 µM (active); in [9] it was 3.47 µM (active) and 1.95 µM (active).
`CCCCC(C#N)(Cn1cncn1)c1ccc(Cl)cc1` (configuration not stated): the Potency entry in [1], in [3], in experiment [4], in experiment [5], in [6] and in experiment [7] was “inactive” throughout. Moreover, the Potency entry in [8] and in [9] was “inactive” each time.
As for `NC(=O)CN1CCCC1=O`, the Potency result in [1], in [2], in experiment [3], in experiment [4], in [5] and in experiment [6] was “inactive” each time. For the same molecule, the Potency result in [7], in [8] and in [9] was “inactive” throughout.
Take `CC(C)Nc1nc(Cl)nc(NC(C)C)n1`: the Potency entry in [1], in experiment [2], in [3], in experiment [5], in experiment [6] and in experiment [7] was “inactive” throughout. For the same molecule, the Potency entry in [8] and in experiment [9] was “inactive” throughout.
Take `N#Cc1c(Cl)c(Cl)c(Cl)c(C#N)c1Cl`: the Potency result in experiment [1] and in experiment [8] was “inactive” each time. For the same molecule, the Potency was 21.5 µM (active) and 3.47 µM (active) in [2]; 7.76 µM (active) in experiment [3]; 21.5 µM (active) and 6.16 µM (active) in experiment [4]; 2.15 µM (active) and 1.23 µM (active) in experiment [5]; 12.1 µM (active) and 17.4 µM (active) in experiment [6]; 12.1 µM (active) and 8.71 µM (active) in experiment [7]. Besides, the Potency in experiment [9] was 48 µM (active) and 13.8 µM (active).
In the case of `Nc1ccc2ccccc2c1`, the Potency entry in experiment [1], in [2], in experiment [3], in experiment [4], in experiment [5] and in experiment [6] was “inactive” throughout. For the same molecule, the Potency entry in experiment [7], in [8] and in [9] was “inactive” in each case.
Turning to `Oc1ccc(Cl)cc1Cl`, the Potency result in [1], in [2], in [3], in [4], in [5] and in experiment [6] was “inactive” throughout. For the same molecule, the Potency result in [7], in experiment [8] and in experiment [9] was “inactive” throughout.
In the case of `O=S(=O)(O)C(F)(F)C(F)(F)C(F)(F)C(F)(F)C(F)(F)C(F)(F)C(F)(F)C(F)(F)F`, the Potency result in experiment [1], in [5], in [6] and in experiment [9] was “inactive” throughout. Besides, the Potency in experiment [2] is 18.6 µM (active) and inactive; in experiment [3], 37 µM (active) and inactive and 11 µM (active).
For `CC(C)=CC1C(C(=O)OCc2cccc(Oc3ccccc3)c2)C1(C)C` (configuration not stated), the Potency entry in experiment [1], in experiment [2], in experiment [3], in experiment [5], in experiment [6] and in [7] was “inactive” in each case. In addition, the Potency result in [8] and in experiment [9] was “inactive” in each case.
As for `CCCCCCCCCC(CC)c1ccc(S(=O)(=O)O)cc1` (configuration not stated), the Potency result in experiment [1], in experiment [4], in [6] and in experiment [8] was “inactive” throughout. In addition, the Potency in experiment [2] was 54.9 µM (active) and 21.3 µM (active) and 38.9 µM (active); in [5], 44.1 µM (active) and inactive; in [9], “inactive and 34.7 µM (active)”.
`OCCOCCO`: the Potency entry in experiment [1], in experiment [2], in experiment [3], in experiment [4], in experiment [5] and in experiment [6] was “inactive” throughout. In addition, the Potency entry in [7], in experiment [8] and in experiment [9] was “inactive” each time.
In the case of `CCC1(c2ccc(N)cc2)CCC(=O)NC1=O` (configuration not stated), the Potency entry in experiment [1], in [2], in experiment [3], in experiment [4], in [5] and in experiment [6] was “inactive” in each case. In addition, the Potency result in [7], in experiment [8] and in [9] was “inactive” each time.
On to `Oc1ccc(Cl)cc1Cc1ccccc1`, for which the Potency result in [1], in [3] and in experiment [8] was “inactive” each time. Further, the Potency entry in experiment [2] was “inactive and 33.1 µM (active)”; in [4], 49.6 µM (active) and inactive; in [5], 21.9 µM (active) and 19.7 µM (active); in [6], 21.9 µM (active) and 26.3 µM (active) and 21.3 µM (active); in [9], “inactive and 31.3 µM (active)”.
As to `Nc1ccc([N+](=O)[O-])cc1N`, the Potency entry in experiment [1], in experiment [2], in experiment [3], in [5], in experiment [6] and in experiment [7] was “inactive” each time. The Potency result in experiment [8] and in experiment [9] was “inactive” in each case.
As to `CCC(=O)Nc1ccc(Cl)c(Cl)c1`, the Potency result in experiment [1], in experiment [2], in [3], in experiment [4], in experiment [7] and in experiment [8] was “inactive” throughout. Besides, the Potency entry in experiment [9] was “inactive”. For the same molecule, the Potency in experiment [5] was 44.5 µM (active) and 43.6 µM (active).
`CCOP(=O)(OCC)OCC`: the Potency entry in [1], in experiment [2], in experiment [3], in experiment [4], in experiment [5] and in experiment [6] was “inactive” each time. Further, the Potency entry in experiment [7], in experiment [8] and in [9] was “inactive” throughout.
On to `CCOP(=O)(O)OCC` (tested in a mixture with another compound), for which the Potency result in experiment [1] and in experiment [8] was “inactive” in each case. Moreover, the Potency entry is “inactive and 38.6 µM (active)” in experiment [2]; “inactive and 54.5 µM (active)” in experiment [3]; “inactive and 48.6 µM (active)” in [4]; “inactive and 8.64 µM (active)” in [5]; “inactive and 54.5 µM (active)” in [6]; “inactive and 54.5 µM (active)” in experiment [9].
`CC(O)CN(CC(C)O)CC(C)O` (configuration not stated): the Potency entry in experiment [1], in experiment [2], in [3], in experiment [4], in experiment [5] and in experiment [6] was “inactive” in each case. Also, the Potency entry in experiment [7], in [8] and in experiment [9] was “inactive” in each case.
For the molecule `CC(C)Nc1ccc(Nc2ccccc2)cc1`, the Potency entry in experiment [1] and in [3] was “inactive” each time. For the same molecule, the Potency in experiment [2] is 43.6 µM (active); in [4], 54.7 µM (active) and 49 µM (active); in [5], 17.3 µM (active) and 19.5 µM (active); in [6], 15.4 µM (active) and 17.4 µM (active); in experiment [7], 54.9 µM (active); in experiment [9], “inactive and 49 µM (active)”.
Consider `C=CC(=O)OCC(CC)(COC(=O)C=C)COC(=O)C=C`, for which the Potency entry in [1], in [3], in experiment [7], in [8] and in [9] was “inactive” throughout. Besides, the Potency in experiment [2] was 14.2 µM (active); in [5], 4 µM (active) and 11 µM (active); in [6], 28.3 µM (active) and 21.9 µM (active).
`Cn1c(-c2ccccc2)cc(-c2ccccc2)[n+]1C`: the Potency entry in [1], in [2], in [3], in experiment [6], in experiment [7] and in [8] was “inactive” in each case. In addition, the Potency entry in [9] is “inactive”.
As to `CC(C)(C#N)N=NC(C)(C)C#N`, the Potency entry in [1], in [2], in experiment [3], in [4], in experiment [5] and in experiment [6] was “inactive” each time. Also, the Potency result in experiment [7], in [8] and in experiment [9] was “inactive” throughout.
